# This is part of a sample that, as a whole, favours compounds with a hit. Of some 83,000 tested, about 20% had one in any assay.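 The endpoint reported here, percent growth, reads 100 for growth as untreated, 0 for no net growth and -100 for all cells dead.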 A number with no mark means an inactive call. Calls of active or inactive are those of the source. How the source made its calls: active means growth percent below 10; inactive means the rest.
# Columns and labels:
# Assay in all cases: NCI-60 one-dose screen, 48 h (100 = growth as untreated, 0 = no growth, -100 = all killed)
# Details in all cases: 10 µM unless noted
# SR leukemia = tested on: SR leukemia
# RPMI-8226 leukemia = tested on: RPMI-8226 leukemia
# OVCAR-8 ovarian = tested on: OVCAR-8 ovarian
# OVCAR-5 ovarian = tested on: OVCAR-5 ovarian
# OVCAR-4 ovarian = tested on: OVCAR-4 ovarian
# SK-OV-3 ovarian = tested on: SK-OV-3 ovarian
# IGROV1 ovarian = tested on: IGROV1 ovarian
# HS 578T breast = tested on: HS 578T breast
# NCI/ADR-RES ovarian = tested on: NCI/ADR-RES ovarian
# OVCAR-3 ovarian = tested on: OVCAR-3 ovarian
Compound,growth (SR leukemia),growth (RPMI-8226 leukemia),growth (OVCAR-8 ovarian),growth (OVCAR-5 ovarian),growth (OVCAR-4 ovarian),growth (SK-OV-3 ovarian),growth (IGROV1 ovarian),growth (HS 578T breast),growth (NCI/ADR-RES ovarian),growth (OVCAR-3 ovarian)
CCN(CC)c1ccc(/C=N\NC(=O)c2cccc(Nc3ccnc(C(F)(F)F)c3)c2)c(O)c1,131%,6.52% (active),37.3%,48.6%,18.8%,19.5%,79.9%,57.8%,29.4%,
CCCCCCCCn1ccc2cc(NC(=O)Cn3cc(CN4CCC(C)CC4)nn3)ccc21,-0.808% (active),-40.9% (active),32.8%,76.7%,63%,79.1%,,59.2%,63.1%,14.7%
CC(=O)N/C(=C1/OC(C(O)C(O)C(O)CO)CN1C)[P+](c1ccccc1)(c1ccccc1)c1ccccc1 (stereo unspecified),95.3%,99.7%,102%,99.5%,97.2%,93.8%,101%,114%,101%,
CCN(CC)c1ccc(N2C(=O)/C(=C/c3cccs3)SC2=S)cc1,95.4%,97%,99.6%,95.4%,81.9%,113%,,103%,96.6%,101%
Cn1c(=O)c2c(c3ccccc31)OC(N)=C(C#N)C21C(=O)c2ccccc2C1=O,105%,94.8%,97.5%,98%,92.4%,90.8%,92.4%,81.5%,103%,
N#Cc1c(NC(=O)c2cccs2)[n+]([O-])c2ccc(Cl)cc2[n+]1[O-],109%,104%,108%,114%,94.8%,94%,-19.9% (active),56.9%,99.2%,
CCOC(=O)c1ccc2c(c1)c1c(C)c3ccncc3c(C)c1n2C,26.8%,-1.7% (active),3.64% (active),-11% (active),-12.8% (active),0.282% (active),-25.5% (active),-4.98% (active),-12.5% (active),
COc1ccc2nc3cc(Cl)ccc3c(NCCN)c2c1,-45.4% (active),-23.6% (active),-33.5% (active),-61.6% (active),-86% (active),69.3%,,91.7%,19%,-84.8% (active)
Clc1nn2c(Cn3cnc4c(NCc5ccccc5)ncnc43)nnc2c2ccccc12,17.2%,37.7%,33.2%,74.2%,37.9%,-18.5% (active),24.8%,40.1%,40.6%,
CCOC(=O)C1CCN(c2ccc(N3C[C@@H](CNCc4ccc(C(=N)N)cc4)OC3=O)cc2)CC1,98.2%,96.2%,101%,94.3%,105%,104%,,102%,105%,113%
COc1cc(/C=C/c2cc(/C=C/c3ccc(O)c(OC)c3)n(C(=O)Nc3ccc(F)cc3)n2)ccc1O,2.53% (active),3.32% (active),0.475% (active),31.3%,35.5%,-18.7% (active),,20%,27.9%,3.89% (active)
C=CCOC(=O)C1=C(C)NC(=O)NC1c1c(Cl)n(C)c2ccccc12 (stereo unspecified),97.9%,81.3%,102%,96%,103%,94.5%,107%,98.8%,99.2%,
CSCCC(NC(=O)c1ccccc1)C(=O)N/N=C1\S/C(=C/c2ccc(Cl)cc2)C(=O)N1C (stereo unspecified),38.2%,49.9%,71.1%,94.5%,88.8%,84.5%,,80.5%,96.7%,108%
CN(C)Cc1ccc(C(=O)Nc2ccc3ncnc(Nc4ccc(Oc5cccc(F)c5)c(Cl)c4)c3c2)cc1,-18.1% (active),-24.7% (active),14.2%,-28.7% (active),-24.4% (active),19%,-50.7% (active),-11.7% (active),22.7%,
O=C1Nc2ccccc2/C1=C/c1cn(C[C@@H](O)Cn2c3ccccc3c(=O)c3ccccc32)c2ccccc12,66.3%,67.1%,68.5%,86.7%,88%,73.3%,53.7%,62.8%,85.4%,
COc1ccc2c(c1)c(-c1nonc1-c1c[nH]c3ccc(Br)cc13)cn2C,14.6%,45.5%,48.2%,55.3%,55.1%,58.4%,52.7%,59.1%,34.9%,
C/C(C=O)=C\c1ccc2c(c1)OCO2,109%,96.7%,106%,110%,109%,105%,,115%,107%,132%
C[N+](C)(C/C=C/c1ccccc1)Cc1ccccc1,97.7%,123%,107%,81.2%,97.4%,107%,,106%,99.1%,96.4%
COc1cc2nc(Nc3cccc(F)c3)nc(Nc3cc(C)[nH]n3)c2cc1OC,-9.83% [20 µM] (active),-41.7% [20 µM] (active),-42.5% [20 µM] (active),-100% [20 µM] (active),-88.2% [20 µM] (active),-90% [20 µM] (active),-96.1% [20 µM] (active),-59.3% [20 µM] (active),-57.8% [20 µM] (active),
CN1CCN(CCCOc2ccc3ncnc(Nc4ccc(Oc5cccc(F)c5)c(Cl)c4)c3c2)CC1,1.08% (active),-30.1% (active),31.6%,25.4%,3.58% (active),8.4% (active),,42.3%,41.9%,0.254% (active)
CC(C)(C)c1cc(C=Nc2cccc(C(F)(F)F)c2)c(O)c(C(C)(C)C)c1,77.7%,74.5%,88.1%,105%,97.3%,100%,,102%,99.9%,95%
COc1ccc(-c2cc(C(=O)N3N=C(c4ccc(N)cc4)CC3c3ccccc3)c3ccccc3n2)cc1 (stereo unspecified),22.6%,23.5%,47.5%,64.7%,65%,34.9%,49.5%,36.8%,34.4%,
COc1cc2c(c(OC)c1OC)C(=O)CC(c1cccc(NC(=O)c3ccccc3Br)c1)O2 (stereo unspecified),68.4%,58.2%,80.1%,117%,90%,108%,,79.5%,91.3%,96.4%
CN1CCN(Cc2cc(NC(=O)c3cccc(C#Cc4cccc5[nH]nc(N)c45)c3)cc(C(F)(F)F)c2)CC1,-28.7% (active),11.2%,41%,36.1%,24.8%,81.6%,11.1%,22.3%,50.8%,
CC(C)c1ccc(-n2c(=S)[nH]c3sc4c(c3c2=O)CCC(=O)C4)cc1,50%,15.9%,49.9%,68.2%,46.5%,84.3%,,32.4%,44%,53%
N#Cc1c(Nc2ccc(F)cc2)n[nH]c1-c1cccs1,107%,97.3%,105%,100%,92%,115%,,101%,100%,109%
O=C(CSc1nnc2sc(Nc3cccc(Cl)c3)nn12)c1ccc(F)cc1,90.9%,94.9%,102%,95.1%,101%,82.1%,,97.4%,96.4%,106%
CCCCCCCCCCCCCCCCCCOc1ccccc1CC(=O)NCC[N+]1(C)CCOCC1,18.2%,-4.77% (active),67.8%,26.3%,71.7%,81.2%,-67.2% (active),67.4%,103%,
CC/C(Cc1ccccc1)=C(\c1ccc(OCCN2CCCCCC2)cc1)c1ccc(OC(=O)NCc2ccccc2)cc1,-21.1% (active),30.8%,58.9%,80.9%,57%,88.6%,,78.6%,74%,89.8%

# Reference: PubChem BioAssay (NCI)
